Sampled rows, rich in hits. Any-hit rate of the full collection: about 2.9%.
GAA850 FXN act = frataxin GAA850 promoter activation; HEK293 lucGAA850 FXN promoter luciferase reporter, 24 h; percent of 10 µM SAHA response; activation, % at 6 µM; hit rate 0.56% among 360,000;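 active = activation above the average of all compounds screened plus 3 SD, cutoff fixed separately per campaign, cut at about 7.5% in these data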
SMARCA2 act = increases SMARCA2 function in MMTV reporter cells; hit rate 1% among 370,000; MG213 cells, MMTV-luciferase reporter, dexamethasone, overnight; activation, % at 9.1 µM; in the data active = activation above about 7.8%
FAS TE block = inhibitors of human fatty acid synthase thioesterase domain; hit rate 0.67% among 360,000; inhibition, % at 15 µM; P49327; recombinant FAS-TE, OMFH fluorogenic substrate, fluorescence endpoint;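 active = compounds whose normalised, plate-corrected inhibition of enzyme fluorescence in the single-dose primary screen is 50% or more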
KLK7 zymogen act = activates the human kallikrein-7 zymogen; P49862; purified proKLK7, EDANS-DABCYL substrate fluorescence; 100% is mature enzyme control, 0% vehicle; activation, % at 7 µM; hit rate 0.9% among 370,000;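 active = activation above the mean of all tested compounds plus 3 SD, computed per campaign excluding outliers beyond control limits, cut at about 13% in these data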
Target sequence (P49862 whole entry, looked up): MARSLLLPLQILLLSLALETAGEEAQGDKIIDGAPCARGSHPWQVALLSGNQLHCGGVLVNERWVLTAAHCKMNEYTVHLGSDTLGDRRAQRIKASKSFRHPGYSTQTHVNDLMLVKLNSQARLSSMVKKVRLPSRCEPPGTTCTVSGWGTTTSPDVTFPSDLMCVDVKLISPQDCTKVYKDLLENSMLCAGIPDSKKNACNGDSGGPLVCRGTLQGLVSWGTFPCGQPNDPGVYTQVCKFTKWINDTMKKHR
SMARCA2 conf = SMARCA2 activation, confirmation screen | activation, % at 9.1 µM | hit rate 30% among 3,500 | AID 652260 | MG213 cells, MMTV-luciferase with dexamethasone, luminescence, overnight; MG213 cells expressing E1A, Rb sequestered; DMSO wells 0%, reference activator 100% | shares compounds with SMARCA2 act;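 active = activation above its plate's cutoff, the mean activation of tested wells plus 3 SD, cut at about 7.9% in these data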
VP16 Luc act = GAL4-VP16 reporter activation counter-screen | activation, % at 9.1 µM | hit rate 41% among 3,500 | shares compounds with SMARCA2 act | HEK293 GAL4-VP16 pG5luc reporter, luciferase luminescence; scaled: DMSO wells 0%, SAHA wells 100%;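 active = activation above the solvent-only control well mean plus 3 SD, averaged across control plates, cut at about 5.2% in these data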
KLK7 act conf = proKLK7 activation, confirmation; shares compounds with KLK7 zymogen act; purified proKLK7, EDANS-DABCYL substrate fluorescence; scaled: vehicle 0, mature enzyme 100; activation, % at 7 µM; hit rate 68% among 3,200; AID 686949;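 active = activation, as change over the incubation, above the mean of all tested compounds plus 3 SD, cut at about 13% in these data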
EDANS interfere = optically interferes with EDANS-DABCYL signal, flagging KLK7 hits; activation, % at 7 µM; shares compounds with KLK7 zymogen act; hit rate 80% among 3,200; EDANS-DABCYL substrate fluorescence interference, no enzyme, 4 h; solvent 0%, active enzyme control 100%;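 active = activation above the all-compound mean plus 3 SD, ignoring values outside control-based bounds, cut at about 4.8% in these data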;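 also: value is the 4 h activation minus the activation read at time zero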
K7 EDANS ctr = EDANS fluorescence interference in dose response, no enzyme; shares compounds with KLK7 zymogen act; EC50, µM; EDANS-DABCYL peptide fluorescence interference; AID 720493; hit rate 20% among 250;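 active = compounds that raise the fluorescence signal in this interference counterscreen, with EC50 at or below 10 µM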;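 also: intact quenched peptide substrate alone read at 355 nm excitation and 520 nm emission; signal is fluorescence gain from T0 to T4 after four hours at room temperature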
Hits are given with their value; n = inactive; x = not tested or not shown.

SMILES	GAA850 FXN act	SMARCA2 act	FAS TE block	KLK7 zymogen act	KLK7 act conf	EDANS interfere	others
COC(=O)CC1(Cc2ccccc2)C(=O)NC(=O)NC1=O	n	n	n	n	x	x
CN1C[C@H](CO)C=C2c3cccc4[nH]cc(c34)C[C@H]21	n	n	n	39	30	25	K7 EDANS ctr=n
CCOC(=O)CC1c2ccccc2-n2nncc2CN1Cc1ccc(OC)cc1 (stereo unspecified)	n	n	n	n	x	x
COc1ccc(-c2cc(=NCCC(=O)O)c3cc(C)ccc3o2)cc1	n	n	n	85	69	73
CC[C@@]1(O)C(=O)OCc2c1cc1n(c2=O)Cc2cc3c(NC(=O)CN)cccc3nc2-1	n	n	n	350	109	99
O=c1c2ccccc2nc(/C=C/c2ccc(O)cc2)n1-c1cccc(O)c1	n	n	n	214	207	78
O=C(Cc1cc(=O)oc2cc(O)ccc12)NN=Cc1ccc(N(CCCl)CCCl)cc1	n	n	n	119	44	31	K7 EDANS ctr=n
CN1CC2=CC(O)CC3Oc4c(O)ccc(c4[C@]23C)C1 (stereo partly specified)	n	n	n	n	x	x
CCCCn1c(O)c(C(C)=Nc2ccc(C(=O)O)cc2)c(=O)[nH]c1=O	n	n	n	n	x	x
Cc1cc(OCC(=O)N2CCC(C(=O)O)CC2)c2c3c(c(=O)oc2c1)CCC3	n	n	n	19	13	16
CCCCn1c(O)c(C(C)=NCc2cccnc2)c(=O)[nH]c1=O	n	n	n	n	x	x
Nc1cccc(SC2CC(=O)N(c3ccc(Cl)cc3C(=O)c3ccccc3)C2=O)c1 (stereo unspecified)	n	n	n	n	x	x
O=C1C(=Cc2ccccc2)N2CCC1CC2	n	n	n	n	x	x
CCN(CC)c1ccc(N=Cc2c(O)n(Cc3ccccc3)c(=O)[nH]c2=O)cc1	n	n	n	n	x	x
COc1ccc(-n2nnnc2C(c2ccccc2)N2CCC3(CC2)C(=O)NCN3c2ccccc2)cc1 (stereo unspecified)	x	n	n	n	x	x
O=C(c1cc2c(s1)-c1ccccc1OC2)N1CCC2(CC1)OCCO2	n	n	n	50	63	75
Cc1ccccc1CN1Cc2cnnn2-c2ccccc2C1C#N (stereo unspecified)	n	9.2	n	n	x	x	SMARCA2 conf=n;VP16 Luc act=n
COc1ccc2cc(C(=O)C3CCCN(C4CCOCC4)C3)ccc2c1 (stereo unspecified)	n	n	n	139	n	20
CCOC(=O)c1c(C)[nH]c(C(=O)C(C)N2CCCC2)c1C (stereo unspecified)	n	8.4	n	n	x	x	SMARCA2 conf=n;VP16 Luc act=n
CCCCn1c(C)c(C(=O)O)c2cc(OC)c3ccccc3c21	n	n	n	n	x	x
O=c1c2ccccc2nc(/C=C/c2ccc(O)cc2)n1-c1ccc(O)cc1	n	n	n	26	14	n	K7 EDANS ctr=n
O=C(c1ccccc1F)N1CCC2(CC1)OCCO2	n	n	n	n	x	x
CCN1C[C@]2(COC)CC[C@H](O)[C@@]34C5C[C@@H]6[C@@H](OC)C[C@@](O)(C5[C@H]6O)[C@](O)([C@@H](OC)C23)[C@@H]14 (stereo partly specified)	n	n	n	n	x	x
c1ccc(NC2=NCCS2)cc1	n	n	n	n	x	x
COc1cc2c(cc1OC)-c1c3c(cc4c1[C@@H](C2)N(C)CC4)OCO3	n	11	n	n	x	x	SMARCA2 conf=15;VP16 Luc act=n
SMILES	GAA850 FXN act	SMARCA2 act	FAS TE block	KLK7 zymogen act	KLK7 act conf	EDANS interfere	others
CCOCCCn1c(N)c(C(=O)Nc2sc3c(c2C(=O)OC)CCCC3)c2nc3ccccc3nc21	n	n	n	28	n	n
COc1cc2c(cc1OC)-c1c(OC)c(OC)cc3c1C(C2)N(C)CC3 (stereo unspecified)	n	n	n	n	x	x
CP(C)(=O)CCC(=O)O	n	n	n	n	x	x
CN(C)C(=O)Oc1cccc(-c2cn3cc(Cl)ccc3n2)c1	n	26	n	n	x	x	SMARCA2 conf=18;VP16 Luc act=6.3
COc1ccc(-n2c(/C=C/c3ccc(O)cc3)nc3ccccc3c2=O)cc1	n	n	n	n	x	x
Cc1cccc2nc(-c3ccccc3)c(-c3ccc(CN4CCC(n5c(=O)[nH]c6cc(Cl)ccc65)CC4)cc3)nc12	x	n	x	n	x	x
CN1CCN(C(=O)COc2ccc(S(=O)(=O)NC3CCCCC3)cc2Cl)CC1	n	n	n	n	x	x
Cc1cc(OC(C)C(=O)NCC(O)c2ccccc2)c2c3c(c(=O)oc2c1)CCCC3 (stereo unspecified)	n	n	n	n	x	x
COC(=O)C(C)Oc1cc(C)cc2oc(=O)c3c(c12)CCC3 (stereo unspecified)	n	n	n	16	n	12
COc1ccc(CN2Cc3cc(-c4ccc(OC)cc4)ccc3-n3nncc3C2)cc1	x	8.0	n	n	x	x	SMARCA2 conf=n;VP16 Luc act=n
CN(C)c1ccc(/C=C2/C(=N\O)C3CCN2CC3)cc1	n	n	n	56	130	153
Cc1cccc(Cn2cc(C=O)c3ccccc32)c1	n	n	n	n	x	x
Cc1cc(=O)oc2cc3c(cc12)CCCN3	n	n	n	60	66	63
O=c1ccc2cc(O[C@@H]3O[C@H](CO)[C@@H](O)[C@H](O)[C@H]3O)c(O)cc2o1	n	n	n	53	67	71
Cc1ccc2nc(-c3ccc(CN4CCC(n5nnc6ccccc65)CC4)cc3)c(-c3ccccc3)nc2c1	x	n	x	n	x	x
Cn1c(O)c(/C=C2\C=c3ccccc3=NC2=O)c(=O)n(C)c1=O	n	n	n	13	14	12
O=C(c1cc(S(=O)(=O)N2CCCCC2)ccc1F)N1CCC2(CC1)OCCO2	n	8.1	n	n	x	x	SMARCA2 conf=n;VP16 Luc act=n
O=c1[nH]c(=S)n(Cc2ccc(F)cc2)c(O)c1/C=N/N1CCCCC1	n	n	n	14	n	n
C#CC1(O)CCC2C3CCC4=CC(=O)CCC4=C3C=CC21C (stereo unspecified)	n	n	n	14	n	11
C[C@]12CC[C@H]3[C@@H](CCC4=CC(=O)CC[C@@]43O)[C@@H]1CCC2=O	n	n	n	n	x	x
COc1ccc2c(c1)[nH]c1c(C)nccc12	n	n	n	47	20	11	K7 EDANS ctr=n
